31 compounds from PubChem BioAssay (EPA / NIEHS) can be followed below.

The structures appear in SMILES notation. Records with an inconclusive call do not appear. Active and inactive are the calls of the source. Rule for the calls: active = hit-call score of the fitted dose curve at least 0.9, where 1 is the maximum; inconclusive = response in the unintended direction; inactive = score below 0.9.

The assay can be described thus: ACEA_ER_AUC_viability: ACEA Biosciences xCELLigence Real-Time Cell Analysis on Estrogen Receptor Agonism for Viability (AID 2283782).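 Note: hit means loss of impedance signal meaning reduced cell growth or viability.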 The gist of the method:
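Read-out: real-time electrical impedance (RT-CES) area under curve, loss of signal taken as reduced viability, normalized to DMSO baseline. T-47D cells, charcoal-stripped serum medium, compounds up to 100 uM final, continuous exposure, 80 h.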
Consider `C[C@@H](Oc1ccc(Cl)cc1Cl)C(=O)O`, for which the compound was classed as inactive.
As to `CCOC(=O)Nc1cccc(OC(=O)Nc2ccccc2)c1`, the call was inactive.
For the compound `COP(=S)(OC)Oc1c(Cl)cc(C)cc1Cl`, the outcome was inactive.
For `CC(C)OC(=O)Nc1ccccc1`, the call was inactive.
On to `Oc1c(I)cc(I)cc1I`, for which the AC50 (usually the concentration giving half of the maximal activity seen) is 87.9 µM (active).
On to `CC(C)=C[C@@H]1[C@@H](C(=O)OCc2coc(Cc3ccccc3)c2)C1(C)C`, for which the compound was called inactive.
`CN(C)N=O`: the compound was classed as inactive.
Take `O=C1C(Cl)=C(Cl)C(=O)c2ccccc21`: the AC50 was 16.7 µM (active).
For `CCCCCCCCC(=O)NCc1ccc(O)c(OC)c1`, the AC50 is 50 µM (active).
With `Cc1cc(=O)[nH]o1`, the compound was called inactive.
For the compound `NC(=S)Nc1ccccc1`, the AC50 is 60.6 µM (active).
For `O=[N+]([O-])c1c(Cl)c(Cl)cc(Cl)c1Cl`, the result was inactive.
Same read-out and setting: to `CN(CCCC(=O)c1cccnc1)N=O` belongs “inactive”.
Turning to `CC1CN1P(=O)(N1CC1C)N1CC1C` (stereo unspecified), the AC50 is 64.1 µM (active).
Still for that read-out and setting: for `CCOC(=O)CP(=O)(OCC)OCC` the value was 36.8 µM (active).
In the case of `CCOP(=S)(OCC)SCCS(=O)(=O)CC`, the AC50 is 57.6 µM (active).
As to `CCCCCCCCCl`, the call was inactive.
`C=CC#N`: the result was inactive.
Regarding `CCCCCCCCc1ccc(O)cc1`, the AC50 was 24.4 µM (active).
`OCC(O)CCl` (stereo unspecified): the outcome was inactive.
The same measure, in the same setting: to `O=CC=O` belongs “inactive”.
Consider `N#Cc1ccccn1`, for which the result was inactive.
Regarding `Clc1nc(Cl)nc(Cl)n1`, the result was inactive.
Same read-out and setting: to `C=CCc1ccc(OC)cc1` belongs “inactive”.
In the case of `[O-][Cl+2]([O-])O`, the compound was called inactive.
Same read-out and setting: to `C=C(C)C#N` belongs “inactive”; to `CC(C)c1ccc(CO)cc1`, “inactive”; to `CCOP(=S)(OCC)Oc1ccc(S(C)=O)cc1` (stereo unspecified), “inactive”.
For the compound `ClCc1ccccn1`, the AC50 was 50 µM (active).
Turning to `C=CC(=O)N(C)C`, the AC50 is 50 µM (active).
On to `CCCCP(CCCC)CCCC`, for which the AC50 was 27.9 µM (active).
